# Compounds with a hit are over-represented: about 19% of the library has one in this group of screens.
# TDP1 cell noCPT: qHTS for Inhibitors of human tyrosyl-DNA phosphodiesterase 1 (TDP1): qHTS in cells in absence of CPT. 420,000 tested, 15% active. DT40 Tdp1-/- hTDP1 cells, no CPT, ATP luminescence, 48 h. AID 686978, 2013. Potency, µM (highest dose often 46.2 µM), inactives show at the top dose activity change, negative = growth inhibition, most hits filed as inhibitors; note: potency is the fitted concentration of half-maximal effect; % is set by controls: 0 for no effect and ±100 for the full control effect; nearly all actives have a fitted effect of over 55% in size
#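 Cells were dispensed at 400 per well, compounds added by pin tool, plates incubated ≥48 hr at 37 °C, then CellTiter-Glo added for 30 min at room temperature before luminescence reading. Line: DT40 Tdp1-/- complemented with hTDP1; camptothecin omitted.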
# HepG2 tox: counter-screen for TGF-b inhibitors: cytotoxicity in HepG2 cells. HepG2 CAGA-GFP viability, ATP luminescence, 18 h. Potency, µM (doses to about 46.1 µM), inactives show at the highest dose activity change, negative = cytotoxicity, usual class: cytotoxic. 410,000 tested, 0.76% active; note: potency is the fitted concentration of half-maximal effect
#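 CellTiter-Glo luminescence gave cytotoxicity after 18 hours at 37 degrees C. The cells were HepG2 CAGA-GFP in 1% FBS DMEM, stimulated with 500 pg/mL TGF-beta after compound addition. %Activity was normalised to no-cell wells (complete cell-killing) and DMSO (no toxicity), and curves were fitted and classified.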
# TDP1 block: TDP1 (human) enzyme inhibition; Potency, µM (top dose mostly 130 µM), for inactives: top-dose activity change, negative = inhibition, usual class: inhibitors; Q9NUW8; AID 485290; 350,000 tested, 0.28% active; recombinant TDP1, AlphaScreen DNA substrate cleavage; note: potency is the fitted concentration of half-maximal effect; % is set by controls: 0 for no effect and ±100 for the full control effect; nearly all actives have a fitted effect of over 40% in size
# Target sequence (Q9NUW8 whole entry, looked up): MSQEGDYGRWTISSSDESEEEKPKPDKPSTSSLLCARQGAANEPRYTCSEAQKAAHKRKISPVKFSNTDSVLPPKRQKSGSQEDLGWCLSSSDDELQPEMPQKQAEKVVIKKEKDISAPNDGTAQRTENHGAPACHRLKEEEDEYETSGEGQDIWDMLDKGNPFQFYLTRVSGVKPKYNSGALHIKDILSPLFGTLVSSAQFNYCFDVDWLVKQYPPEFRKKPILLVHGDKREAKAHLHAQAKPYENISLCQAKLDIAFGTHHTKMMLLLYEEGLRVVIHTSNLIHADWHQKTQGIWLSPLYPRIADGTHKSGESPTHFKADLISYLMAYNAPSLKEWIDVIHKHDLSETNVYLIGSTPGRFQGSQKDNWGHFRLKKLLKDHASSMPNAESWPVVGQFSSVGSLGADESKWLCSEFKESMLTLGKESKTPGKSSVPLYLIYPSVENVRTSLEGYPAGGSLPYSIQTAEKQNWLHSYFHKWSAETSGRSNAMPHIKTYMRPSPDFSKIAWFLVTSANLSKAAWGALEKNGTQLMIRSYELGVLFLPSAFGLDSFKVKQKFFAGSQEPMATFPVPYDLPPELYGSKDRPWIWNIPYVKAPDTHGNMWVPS
#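 Here, a 5' biotin and 3' phosphotyrosine-FITC DNA oligonucleotide reports Tdp1 activity: intact substrate bridges AlphaScreen beads, while cleavage leaves a 3' phosphate and drops signal. All incubations at room temperature.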
# TDP1 cell CPT: growth inhibition of DT40 Tdp1-/-;hTDP1 cells with camptothecin (screen for TDP1 inhibitors); chicken DT40 Tdp1-/-;hTDP1 cells + 20 nM CPT, ATP luminescence, 48 h; Potency, µM (highest dose often 46.2 µM), for the others: at the highest dose activity change, negative = growth inhibition, actives largely listed as inhibitors; 420,000 tested, 12% active; note: potency is the fitted concentration of half-maximal effect; % is set by controls: 0 for no effect and ±100 for the full control effect; nearly all actives have a fitted effect of over 55% in size
#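 Chicken DT40 Tdp1-/- cells stably complemented with human TDP1 were seeded at 400 cells/well in medium containing 20 nM camptothecin, exposed to pin-transferred compounds, and grown at 37 °C for at least 48 hr. Viability was read as ATP luminescence.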
# TGFb SMAD3 inh: inhibitors of TGF-b signaling; Potency, µM (series often up to 46.1 µM), for inactives: top-dose activity, negative = inhibition, actives largely listed as inhibitors; HepG2 CAGA-GFP TGF-b/SMAD3 reporter, GFP fluorescence, 18 h; TGF-beta stimulated, 500 pg/mL final; 410,000 tested, 1.2% active; AID 588855; note: potency is the fitted concentration of half-maximal effect; % is set by controls: 0 for no effect and ±100 for the full control effect; nearly all actives have a fitted effect of over 65% in size
#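 Smad-responsive CAGA-GFP expression was quantified in HEPG2 cells exposed to compounds and 500 pg/mL final TGF-beta for 18 h at 37 degrees C; unstimulated wells defined full inhibition.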
# IL-1B inflam inh: inflammasome signaling inhibition, IL-1 beta readout; activity change, % at 57.5 µM; 360,000 tested, 4.7% active; THP-1 LPS/ATP IL-1B secretion, AlphaLISA, 16 h; active compounds read low; in the data active = activity change below about -50%; inconclusive = mostly about -30% to -49%; note: % is set by controls: 0 for no effect and ±100 for the full control effect
#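 Secreted IL-1B measured by AlphaLISA bead assay after 16 h compound exposure of THP-1 cells; compounds (final up to 57.5 uM) added 1 h before LPS (250 ng/mL) and ATP (1.25 mM) stimulation; lower signal means less secretion.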
# The depositor's hits bear a star; ? = inconclusive; . = no result given; ! = a repeat was not active; [ ] = dose if it differs, or a comment. Unless noted, calls come from the whole dose curve; as a rule, active = well fitted curve in the direction sought with a large enough effect; inconclusive = small, poorly fitted or top-dose-only effect, or another doubt; inactive = no such curve, though single readings can be large; an effect the other way counts as inactive or inconclusive.
SMILES,TDP1 cell noCPT,HepG2 tox,TDP1 block,TDP1 cell CPT,TGFb SMAD3 inh,IL-1B inflam inh
Cc1c(C(=O)N2CCCCCC2)c(S(=O)(=O)Nc2ccc(OC(F)(F)F)cc2)c(C)n1C,16.4µM*,-4.3%,11.0%,23.1µM*,?,.
O=C(NCCc1ccccc1)C1CCN(Cc2cc3ccccc3n2Cc2ccccc2)CC1,20.6µM*,-14.1%,3.4%,?,-23.0%,.
O=C(COc1ccccc1-c1ccccc1)NCc1ccco1,-26.3%,-7.8%,-2.7%,-31.3%,-5.8%,-50.9*
COc1ccc(NC(=O)c2cc(C3CC3)nc3c2c(C)nn3-c2ccc(C)cc2)cc1OC,?,-7.5%,1.1%,?,?,.
CN1CCN(c2nc(-c3cc4ccccc4o3)cs2)CC1,10.8%,3.4%,1.1%,-3.7%,-2.5%,21.2
Cc1cc(NC(=O)CN2CCC(n3nnc4cc(C(F)(F)F)ccc43)CC2)no1,?,-14.8%,4.2%,?,-2.5%,-25.4
COc1cc(-c2cc(-c3ccc(O)cc3)nc(N)c2C#N)ccc1O,?,-25.4%,0.0%,-96.0%,-8.1%,-65.1*
Cc1ccc(C(=O)NC2CC2)cc1S(=O)(=O)N1CCOCC1,-0.2%,5.9%,-1.2%,-2.4%,-0.8%,-12.2
CC(C)[C@H](NC(=O)c1ccccc1)C(=O)OCC(=O)c1ccc(S(=O)(=O)N2CCCCC2)cc1,-25.1%,-1.4%,-0.5%,?,-5.3%,-12.6
Cc1ccc(NC(=O)CN2C=NS(=O)(=O)c3ccccc32)cc1,-14.5%,2.1%,2.5%,-26.4%,2.0%,.
C=CC[C@@H](CC(=O)OC(C)(C)C)C(=O)OC[C@@H]1CCCN1C(=O)[C@H](CC=C)CC(=O)NCCO,-5.2%,-21.4%,0.8%,-2.9%,-4.1%,-1.6
COc1ccc(CCNC(=O)c2nnn(-c3cc(C)cc(C)c3)c2N)cc1OC,?,-20.3%,8.6%,14.6µM*,14.9%,-2.9
CC(=O)/C=C/c1ccc2c(c1)S(=O)(=O)N(C1CCCC1)[C@H]2CC(C)=O,7.08µM*,10µM*,.,15.8µM*,7.08µM*,.
CCn1c(/C=C/c2ccccc2F)nc2ccccc2c1=O,?,5.7%,-2.6%,?,?,-14.0
CCCCC[C@@H](C)N1C[C@@H](COCc2ccccc2)Oc2cc(N3CCC[C@H]3COC)ccc2S1(=O)=O,18.4µM*,.,.,?,.,38.9
CC(CNC(=O)C1CCN(Cc2cc3ccccc3n2Cc2ccccc2)CC1)c1ccccc1 (stereo not drawn),16.4µM*,-26.4%,0.5%,23.1µM*,-1.2%,.
CC(C)N(Cc1ccccc1)C(=O)COC(=O)C1CCCCC1,-4.9%,-0.7%,-1.5%,4.5%,20.7%,6.3
O=C(Nc1ccccn1)C1CCCN(c2ncnc3c2nc2n3CCCCC2)C1 (stereo not drawn),14.6µM*,-17.7%,4.2%,?,-11.7%,65.7
O=C(NC1CCCCC1)C(c1ccc(O)c(O)c1)N(C(=O)Cn1nnc2ccccc21)c1cccc(O)c1 (stereo not drawn),-2.2%,-4.4%,-1.2%,5.9%,1.8%,-12.6
O=C(/C=C/c1cccc(Br)c1)NC1CCN(Cc2ccccc2)CC1,23.1µM*,-49.9%,.,?,17.3%,-78.1*
CCOC(=O)c1c(C)[nH]c(C)c1S(=O)(=O)N1CCCCC1,4.5%,-29.1%,2.9%,8.2%,-22.3%,-0.9
CCCCC1=NN(C(=O)c2cccnc2)C(O)(C(F)(F)F)C1 (stereo not drawn),1.03µM*,-4.0%,-1.3%,1.46µM*,-17.3%,23.3
NC(=O)Cn1c(=O)n(Cc2ccco2)c(=O)c2c3c(sc21)CCCCC3,-21.7%,-1.6%,.,-15.4%,-0.3%,24.8
O=C(Nc1ccccc1N1CCOCC1)c1ccc([N+](=O)[O-])o1,14.6µM*,-16.2%,4.3%,11.6µM*,-2.4%,-1.3
Cc1sc2ncnc(SCC(=O)N(C(C)C)C(C)C)c2c1C,-6.9%,5.9%,4.7%,19.9%,-3.3%,13.2
SMILES,TDP1 cell noCPT,HepG2 tox,TDP1 block,TDP1 cell CPT,TGFb SMAD3 inh,IL-1B inflam inh
C=C(C)C1Cc2c(ccc(C(=O)O)c2O)O1 (stereo not drawn),4.8%,.,2.7%,10.1%,.,.
Cc1ccc(NC(C)c2cc(Cl)ccc2O)cc1 (stereo not drawn),-18.6%,11.2µM*,12.7%,-18.2%,0.0%,-26.6
Cn1c(=O)c2c(SCC(=O)N3CCOCC3)nc(CC(C)(C)C)nc2n(C)c1=O,.,.,5.2%,.,.,.
COc1ccc2c(c1)OC(=O)CC2c1ccc2c(c1)OCO2 (stereo not drawn),.,.,4.1%,.,.,.
COc1ccnc(Oc2ccccc2)c1C(=O)N/C=N/OCc1ccccc1,?,-5.5%,.,-7.9%,7.0%,-3.2
C[C@]12CCC(=O)C=C1CC[C@H]1[C@@H]3CC[C@](O)(C(=O)CO)[C@@]3(C)C[C@H](O)[C@@]12F,26.6µM*!,.,.,?,.,.
CCc1ccc(C(=O)CCC2CCCCC2=O)cc1 (stereo not drawn),16.4µM*,-3.9%,-2.3%,?,-15.1%,-3.6
CC(C)C(NS(=O)(=O)c1ccc2c(c1)oc(=O)n2C)C(=O)NCCc1ccccc1 (stereo not drawn),-4.5%,-5.3%,1.2%,-11.1%,-6.9%,.
COc1cccc(OCCNC(=O)c2cc(OC)c(OC)c(OC)c2)c1,13µM*,-13.2%,.,?,-13.3%,2.5
Cc1cccc(Oc2nc3c(c(=O)n(C)c(=O)n3C)n2Cc2ccccc2)c1C,?,3.8%,.,7.1%,-2.0%,.
COc1ccc(S(=O)(=O)N2CCC(N3CCN(Cc4ccc(F)cc4)C(=O)C3=O)CC2)cc1,-26.0%,-17.8%,-1.2%,-20.5%,-7.4%,.
O=C(CSc1c2c(nc3ccc(Cl)cc13)CCCC2)NCCCN1CCOCC1,?,-38.4%,-4.9%,?,?,-92.9*
CN(Cc1ccccc1)C(=O)C1CCN(Cc2cc3ccccc3n2Cc2ccccc2)CC1,?,-33.0%,5.4%,?,?,.

# Bioassay records (PubChem)
